{"source": "PubChem BioAssay AID720486", "about": "(Milwaukee Institute for Drug Discovery, 2013)", "note": "Some of the results follow. A number with no mark means an inactive call. Activity calls are given as the source filed them.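 The calls were made as follows: active = inhibition of at least 50%; inactive = the rest.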", "data": [{"molecular_target": "Single-stranded DNA-binding protein (Escherichia coli (strain K12)) (UniProt P0AGE0)", "sequence (P0AGE0 whole entry, looked up)": "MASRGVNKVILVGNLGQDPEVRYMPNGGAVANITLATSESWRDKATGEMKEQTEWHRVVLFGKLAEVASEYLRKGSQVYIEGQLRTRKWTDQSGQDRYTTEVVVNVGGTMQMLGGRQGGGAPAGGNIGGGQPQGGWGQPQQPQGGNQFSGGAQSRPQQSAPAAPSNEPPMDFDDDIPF", "experiment": "E. coli SSB-DNA binding inhibitors, counter-screen for HCV NS3 helicase inhibitor project, biochemical, fluorescence polarization, selected ChemBridge compounds (AID 720486);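 also: displacers lower Cy5 polarization so higher inhibition means more SSB displaced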", "settings": "E. coli SSB binding Cy5-dT15, fluorescence polarization; at 100 µM; hits give high values", "values": [{"smiles": "O=C1NC(=O)C(=Cc2cc([N+](=O)[O-])cc(Br)c2O)C(=O)N1", "inhibition": "51.5% (active)"}, {"smiles": "CCN(CC)c1ccc(C=C2C(=O)N(C)C(=O)N(C)C2=O)c(O)c1", "inhibition": "30.8%"}, {"smiles": "O=C(NC(=S)Nc1ccc(-c2nc3cc(Cl)ccc3o2)cc1)c1ccco1", "inhibition": "19.9%"}, {"smiles": "COc1ccc(N2C(=O)C=CC2=O)c([N+](=O)[O-])c1", "inhibition": "-5.58%"}, {"smiles": "COc1ccc(C(=O)Oc2ccc3oc(=O)cc(C)c3c2)cc1OC", "inhibition": "12.6%"}, {"smiles": "COc1cc(/C(O)=C(\\C#N)c2nc3ccccc3n2C)cc(OC)c1OC", "inhibition": "10.2%"}, {"smiles": "Cc1ccc(C(=O)C[n+]2cc(-c3ccccc3)n3c2CCCCC3)cc1", "inhibition": "5.34%"}, {"smiles": "CC(C)(C)N1C(=O)NC(=O)C(=Cc2cccs2)C1=O", "inhibition": "11.4%"}, {"smiles": "C=CCN1C(=O)/C(=C\\c2cc(OC)c(O)c([N+](=O)[O-])c2)C(=O)NC1=S", "inhibition": "98.8% (active)"}, {"smiles": "CCN(CC)c1ccc(NC(=O)/C(=C\\c2ccccc2)NC(C)=O)cc1", "inhibition": "55.1% (active)"}, {"smiles": "COc1cc(C=C2C(=O)NC(=O)NC2=O)ccc1OCCOc1ccc([N+](=O)[O-])cc1", "inhibition": "19.9%"}, {"smiles": "CCOc1ccc(C=C2C(=O)NC(=O)NC2=O)cc1Cl", "inhibition": "19.9%"}, {"smiles": "Cc1ccc(C(=O)NCCNc2ccc([N+](=O)[O-])cc2)cc1", "inhibition": "34.5%"}, {"smiles": "O=c1c2c(nc3cc(-c4cccc(F)c4)[nH]n13)CCS2", "inhibition": "84.2% (active)"}, {"smiles": "N#Cc1c(N)nc2sc(C(=O)Nc3ccccc3)c(N)c2c1-c1ccco1", "inhibition": "16.3%"}]}]}
